The sample as a whole holds a higher share of the strongest signals than the screen did.
Tests used:
Assay in all cases: glycan array binding signal (z-score within array); higher = stronger binding
Fuc(a1-2)Gal(b1-4)GlcNAc = conditions: glycan notation: IUPAC condensed, linker removed
Method in brief: (§1)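 The binding signal is a Z-score computed within each array. Data were drawn from 3228 arrays in the Consortium for Functional Glycomics database, restricted to those with a known protein sequence. Scores were averaged over arrays of the same protein sequence at different concentrations or buffers, and over linkers, and negative values can be taken as non-binding.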

[1] = tested on: Fuc(a1-2)Gal(b1-4)GlcNAc(b1-3)[Fuc(a1-2)Gal(b1-4)GlcNAc(b1-6)]GalNAc; conditions: glycan notation: IUPAC condensed, linker removed
Method in brief: as §1

[2] = tested on: Fuc(a1-2)Gal(b1-4)[Fuc(a1-3)]GlcNAc; conditions: glycan notation: IUPAC condensed, linker removed
Method in brief: as §1

[3] = tested on: Fuc(a1-2)Gal(b1-4)GlcNAc(b1-2)Man; conditions: glycan notation: IUPAC condensed, linker removed
Method in brief: as §1

[4] = tested on: Fuc(a1-2)Gal(b1-4)GlcNAc(b1-3)Gal(b1-4)GlcNAc(b1-3)Gal(b1-4)GlcNAc; conditions: glycan notation: IUPAC condensed, linker removed; mutation: R125K
Method in brief: as §1

[5] = tested on: Fuc(a1-2)Gal(b1-4)GlcNAc(b1-3)Gal(b1-4)GlcNAc; conditions: glycan notation: IUPAC condensed, linker removed; mutation: R125K
Method in brief: as §1

[6] = tested on: Fuc(a1-2)Gal(b1-4)GlcNAc(b1-3)[Fuc(a1-3)[Gal(b1-4)]GlcNAc(b1-6)]Gal(b1-4)Glc; conditions: glycan notation: IUPAC condensed, linker removed
Method in brief: as §1

[7] = tested on: Fuc(a1-2)Gal(b1-4)GlcNAc(b1-6)GalNAc; conditions: glycan notation: IUPAC condensed, linker removed
Method in brief: as §1

[8] = tested on: Fuc(a1-2)Gal3S(b1-4)GlcNAc; conditions: glycan notation: IUPAC condensed, linker removed
Method in brief: as §1

[9] = tested on: Fuc(a1-2)Gal6S(b1-3)GlcNAc; conditions: glycan notation: IUPAC condensed, linker removed
Method in brief: as §1

[10] = tested on: Fuc(a1-2)Gal6S(b1-4)Glc6S; conditions: glycan notation: IUPAC condensed, linker removed
Method in brief: as §1

[11] = tested on: Fuc(a1-2)Gal6S(b1-4)GlcNAc; conditions: glycan notation: IUPAC condensed, linker removed
Method in brief: as §1

[12] = tested on: Fuc(a1-2)Gal(b1-4)GlcNAc(b1-2)[Fuc(a1-2)Gal(b1-4)GlcNAc(b1-4)]Man(a1-3)[Fuc(a1-2)Gal(b1-4)GlcNAc(b1-2)Man(a1-6)]Man(b1-4)GlcNAc(b1-4)GlcNAc; conditions: glycan notation: IUPAC condensed, linker removed
Method in brief: as §1

[13] = tested on: Fuc(a1-2)Gal(b1-4)[Fuc(a1-3)]GlcNAc(b1-2)[Fuc(a1-2)Gal(b1-4)[Fuc(a1-3)]GlcNAc(b1-4)]Man(a1-3)[Fuc(a1-2)Gal(b1-4)[Fuc(a1-3)]GlcNAc(b1-2)Man(a1-6)]Man(b1-4)GlcNAc(b1-4)GlcNAc; conditions: glycan notation: IUPAC condensed, linker removed
Method in brief: as §1

[14] = tested on: Fuc(a1-2)Gal(b1-4)GlcNAc(b1-3)GalNAc; conditions: glycan notation: IUPAC condensed, linker removed
Method in brief: as §1

[15] = tested on: Fuc(a1-2)Gal(b1-4)[Fuc(a1-3)]GlcNAc(b1-2)Man(a1-3)[Fuc(a1-2)Gal(b1-4)[Fuc(a1-3)]GlcNAc(b1-2)Man(a1-6)]Man(b1-4)GlcNAc(b1-4)GlcNAc; conditions: glycan notation: IUPAC condensed, linker removed
Method in brief: as §1

[16] = tested on: Fuc(a1-2)Gal(b1-4)[Fuc(a1-3)]GlcNAc(b1-3)GalNAc; conditions: glycan notation: IUPAC condensed, linker removed
Method in brief: as §1

[17] = tested on: Fuc(a1-2)Gal(b1-4)GlcNAc(b1-3)Gal(b1-4)GlcNAc(b1-2)Man(a1-3)[Fuc(a1-2)Gal(b1-4)GlcNAc(b1-3)Gal(b1-4)GlcNAc(b1-2)Man(a1-6)]Man(b1-4)GlcNAc(b1-4)GlcNAc; conditions: glycan notation: IUPAC condensed, linker removed
Method in brief: as §1

[18] = tested on: Fuc(a1-2)Gal(b1-4)[Fuc(a1-3)]GlcNAc(b1-3)Gal(b1-4)[Fuc(a1-3)]GlcNAc; conditions: glycan notation: IUPAC condensed, linker removed
Method in brief: as §1

[19] = tested on: Fuc(a1-2)Gal(b1-4)[Fuc(a1-3)]GlcNAc(b1-3)Gal(b1-4)[Fuc(a1-3)]GlcNAc(b1-3)Gal(b1-4)[Fuc(a1-3)]GlcNAc; conditions: glycan notation: IUPAC condensed, linker removed
Method in brief: as §1

Sequence of PILRa (Mus musculus), Q2YSF3 (Q2YSF3 entry or part of it): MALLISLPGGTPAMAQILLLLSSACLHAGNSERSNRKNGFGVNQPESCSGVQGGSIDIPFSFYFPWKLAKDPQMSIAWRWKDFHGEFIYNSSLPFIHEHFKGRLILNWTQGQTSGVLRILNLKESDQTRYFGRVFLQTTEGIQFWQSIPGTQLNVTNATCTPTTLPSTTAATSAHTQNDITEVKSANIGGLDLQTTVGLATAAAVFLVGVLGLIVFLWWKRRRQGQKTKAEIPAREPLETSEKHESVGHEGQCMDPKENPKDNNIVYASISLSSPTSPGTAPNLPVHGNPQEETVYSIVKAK
Sequence of PILRb (Mus musculus), Q2YSF2 (Q2YSF2 entry or part of it): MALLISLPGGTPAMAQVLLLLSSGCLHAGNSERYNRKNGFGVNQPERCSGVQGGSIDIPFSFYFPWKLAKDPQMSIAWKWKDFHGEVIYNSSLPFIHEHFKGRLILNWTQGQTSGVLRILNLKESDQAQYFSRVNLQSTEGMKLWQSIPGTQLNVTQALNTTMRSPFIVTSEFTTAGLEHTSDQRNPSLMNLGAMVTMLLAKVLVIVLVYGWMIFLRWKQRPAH
Sequence of Neurocan (Homo sapiens), O14594 (O14594 other isoform, or with tags, fused parts or gaps): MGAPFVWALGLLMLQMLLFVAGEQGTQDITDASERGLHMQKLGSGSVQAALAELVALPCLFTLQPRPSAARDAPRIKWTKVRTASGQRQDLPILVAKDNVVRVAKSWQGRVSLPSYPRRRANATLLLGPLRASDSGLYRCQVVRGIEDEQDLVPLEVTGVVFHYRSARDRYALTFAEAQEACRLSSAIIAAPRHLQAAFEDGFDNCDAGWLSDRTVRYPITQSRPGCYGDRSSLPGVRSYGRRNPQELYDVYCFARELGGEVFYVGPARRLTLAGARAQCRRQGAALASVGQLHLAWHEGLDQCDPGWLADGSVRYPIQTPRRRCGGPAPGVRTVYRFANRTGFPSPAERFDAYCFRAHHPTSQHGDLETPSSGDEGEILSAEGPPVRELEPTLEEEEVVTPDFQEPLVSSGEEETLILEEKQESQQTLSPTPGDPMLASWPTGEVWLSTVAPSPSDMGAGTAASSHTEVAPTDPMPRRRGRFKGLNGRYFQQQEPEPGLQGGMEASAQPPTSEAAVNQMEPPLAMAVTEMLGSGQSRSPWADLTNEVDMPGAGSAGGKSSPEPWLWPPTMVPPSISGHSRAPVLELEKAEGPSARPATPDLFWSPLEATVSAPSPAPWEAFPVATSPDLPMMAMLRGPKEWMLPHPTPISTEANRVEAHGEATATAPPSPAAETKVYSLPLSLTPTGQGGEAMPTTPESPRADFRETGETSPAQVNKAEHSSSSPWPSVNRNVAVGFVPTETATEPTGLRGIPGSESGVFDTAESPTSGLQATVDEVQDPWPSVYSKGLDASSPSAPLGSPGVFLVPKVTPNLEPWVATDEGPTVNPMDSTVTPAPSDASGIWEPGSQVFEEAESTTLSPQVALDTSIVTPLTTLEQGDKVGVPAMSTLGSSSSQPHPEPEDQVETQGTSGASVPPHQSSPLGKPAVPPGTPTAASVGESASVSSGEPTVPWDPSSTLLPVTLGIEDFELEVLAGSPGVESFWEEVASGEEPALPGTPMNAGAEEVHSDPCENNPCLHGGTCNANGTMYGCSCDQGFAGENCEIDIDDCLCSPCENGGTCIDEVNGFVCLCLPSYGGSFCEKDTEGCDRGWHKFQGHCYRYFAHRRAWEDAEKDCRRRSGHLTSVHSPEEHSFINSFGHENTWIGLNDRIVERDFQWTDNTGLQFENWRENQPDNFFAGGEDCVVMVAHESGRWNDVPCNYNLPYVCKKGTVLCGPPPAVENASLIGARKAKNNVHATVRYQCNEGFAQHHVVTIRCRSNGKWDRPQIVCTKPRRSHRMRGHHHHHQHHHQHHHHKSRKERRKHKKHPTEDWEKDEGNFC
Sequence of 6RG (Lolium perenne) (chain, as listed by the source): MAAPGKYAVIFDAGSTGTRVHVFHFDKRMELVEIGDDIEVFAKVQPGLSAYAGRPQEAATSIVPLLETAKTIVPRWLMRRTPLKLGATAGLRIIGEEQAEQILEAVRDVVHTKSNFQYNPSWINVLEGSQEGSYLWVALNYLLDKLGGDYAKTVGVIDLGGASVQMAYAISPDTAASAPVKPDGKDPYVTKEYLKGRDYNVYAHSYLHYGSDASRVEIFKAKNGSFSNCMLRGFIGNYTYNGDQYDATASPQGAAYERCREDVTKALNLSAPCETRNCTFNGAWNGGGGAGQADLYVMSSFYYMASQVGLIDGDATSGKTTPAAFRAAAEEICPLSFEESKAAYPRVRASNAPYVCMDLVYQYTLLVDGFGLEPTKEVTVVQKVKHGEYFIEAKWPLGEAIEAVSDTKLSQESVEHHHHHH
Sequence of Regenerating Gene IV (Homo sapiens), Q9BYZ8 (Q9BYZ8 whole entry, looked up): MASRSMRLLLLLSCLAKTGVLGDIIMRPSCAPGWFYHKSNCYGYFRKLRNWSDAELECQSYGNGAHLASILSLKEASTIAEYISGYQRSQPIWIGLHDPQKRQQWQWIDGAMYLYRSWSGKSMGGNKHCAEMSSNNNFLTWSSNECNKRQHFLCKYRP
Sequence of Avaren (Actinomycete K97) (chain, as listed by the source): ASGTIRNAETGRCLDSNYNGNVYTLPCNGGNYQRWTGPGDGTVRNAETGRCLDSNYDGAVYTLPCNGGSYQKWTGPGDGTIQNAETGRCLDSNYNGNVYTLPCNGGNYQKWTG
Sequence of wLAT-1A (Homo sapiens), Q01650 (Q01650 whole entry): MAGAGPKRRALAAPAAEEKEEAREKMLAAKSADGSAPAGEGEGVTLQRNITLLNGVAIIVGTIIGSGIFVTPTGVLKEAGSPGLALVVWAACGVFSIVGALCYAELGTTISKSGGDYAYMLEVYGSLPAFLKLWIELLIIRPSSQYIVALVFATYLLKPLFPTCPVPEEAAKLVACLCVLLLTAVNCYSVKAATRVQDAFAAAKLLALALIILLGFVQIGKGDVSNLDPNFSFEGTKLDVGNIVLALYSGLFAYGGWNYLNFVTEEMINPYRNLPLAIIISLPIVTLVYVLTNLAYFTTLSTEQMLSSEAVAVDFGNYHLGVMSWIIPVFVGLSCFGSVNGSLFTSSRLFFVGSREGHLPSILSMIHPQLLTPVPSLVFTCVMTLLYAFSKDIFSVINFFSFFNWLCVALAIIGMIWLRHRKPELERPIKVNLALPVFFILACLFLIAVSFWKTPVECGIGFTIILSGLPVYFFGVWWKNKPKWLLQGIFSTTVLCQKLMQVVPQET
Sequence of SRLC (Mus musculus), Q8VIF6 (Q8VIF6 other isoform, or with tags, fused parts or gaps): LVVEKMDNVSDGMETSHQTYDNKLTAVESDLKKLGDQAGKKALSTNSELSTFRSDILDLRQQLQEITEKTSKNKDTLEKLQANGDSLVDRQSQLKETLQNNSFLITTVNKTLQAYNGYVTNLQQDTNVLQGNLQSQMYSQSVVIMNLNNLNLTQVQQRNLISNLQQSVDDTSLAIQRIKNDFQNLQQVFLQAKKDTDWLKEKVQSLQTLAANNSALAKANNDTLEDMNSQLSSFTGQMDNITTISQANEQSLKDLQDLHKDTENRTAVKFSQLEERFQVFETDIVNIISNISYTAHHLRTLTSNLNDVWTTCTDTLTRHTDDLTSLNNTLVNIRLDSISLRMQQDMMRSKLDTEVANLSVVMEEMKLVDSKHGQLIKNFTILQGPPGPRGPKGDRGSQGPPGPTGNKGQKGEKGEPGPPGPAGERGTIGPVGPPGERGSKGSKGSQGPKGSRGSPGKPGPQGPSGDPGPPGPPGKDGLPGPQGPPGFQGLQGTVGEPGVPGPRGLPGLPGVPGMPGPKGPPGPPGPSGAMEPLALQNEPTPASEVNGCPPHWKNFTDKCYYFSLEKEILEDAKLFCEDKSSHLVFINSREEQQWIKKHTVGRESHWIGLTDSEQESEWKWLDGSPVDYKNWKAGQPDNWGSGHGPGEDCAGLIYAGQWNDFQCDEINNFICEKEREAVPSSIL
Sequence of CHI3L1 (Homo sapiens), P36222 (P36222 whole entry): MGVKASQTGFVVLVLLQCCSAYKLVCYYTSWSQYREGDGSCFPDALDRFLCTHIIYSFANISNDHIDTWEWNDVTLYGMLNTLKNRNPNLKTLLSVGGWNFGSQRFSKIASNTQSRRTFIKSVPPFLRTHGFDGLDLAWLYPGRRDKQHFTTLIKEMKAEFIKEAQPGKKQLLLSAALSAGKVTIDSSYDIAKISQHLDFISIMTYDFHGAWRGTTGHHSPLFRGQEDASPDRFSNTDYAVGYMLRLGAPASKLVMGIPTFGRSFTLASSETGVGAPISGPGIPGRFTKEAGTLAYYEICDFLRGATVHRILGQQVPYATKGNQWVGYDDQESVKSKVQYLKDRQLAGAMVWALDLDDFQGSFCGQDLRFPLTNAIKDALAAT
Sequence of 6RG (Lolium perenne), B9U140 (B9U140 entry or part of it): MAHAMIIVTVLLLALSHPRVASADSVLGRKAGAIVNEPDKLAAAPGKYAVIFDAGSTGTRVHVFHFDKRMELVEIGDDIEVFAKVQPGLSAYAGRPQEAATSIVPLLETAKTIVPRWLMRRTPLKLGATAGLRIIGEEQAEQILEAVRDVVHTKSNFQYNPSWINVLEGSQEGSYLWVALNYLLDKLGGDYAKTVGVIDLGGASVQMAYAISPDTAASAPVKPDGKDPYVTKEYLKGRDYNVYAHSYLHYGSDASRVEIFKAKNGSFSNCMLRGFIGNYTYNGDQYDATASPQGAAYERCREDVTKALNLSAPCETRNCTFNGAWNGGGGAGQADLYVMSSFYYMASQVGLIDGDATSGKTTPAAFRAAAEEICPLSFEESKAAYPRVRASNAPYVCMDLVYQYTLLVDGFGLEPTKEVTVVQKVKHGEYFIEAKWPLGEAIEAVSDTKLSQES

HARE (Homo sapiens), Q8WWQ8 was tested, and the “glycan array binding signal (z-score)” value (Fuc(a1-2)Gal(b1-4)GlcNAc) was 2.62.

CHI3L1 (Homo sapiens), P36222 was tested, and the “glycan array binding signal (z-score)” value [1] was -0.129.

In the case of Avaren (Actinomycete K97), the “glycan array binding signal (z-score)” value [2] is reported as -0.134.

With Siglec-8 (Homo sapiens), Q9NYZ4 the “glycan array binding signal (z-score)” value [3] was -0.065, the “glycan array binding signal (z-score)” value [4] was -0.32 and the “glycan array binding signal (z-score)” value [5] was -0.565. For the same substance, the “glycan array binding signal (z-score)” value [6] was -0.102, the “glycan array binding signal (z-score)” value [7] was 0.139 and the “glycan array binding signal (z-score)” value (Fuc(a1-2)Gal(b1-4)GlcNAc; mutation: R125K) was -0.001. The “glycan array binding signal (z-score)” value [8] was -0.157, the “glycan array binding signal (z-score)” value [9] was 0.008 and the “glycan array binding signal (z-score)” value ([10]; mutation: R125K) was -0.235.

In the case of wLAT-1A (Homo sapiens), Q01650, the “glycan array binding signal (z-score)” value [11] is reported as -0.807.

In the case of 6RG (Lolium perenne), B9U140, the “glycan array binding signal (z-score)” value [10] is reported as 0.291.

With SRLC (Mus musculus), Q8VIF6 the “glycan array binding signal (z-score)” value [11] was -0.208.

With Neurocan (Homo sapiens), O14594 the “glycan array binding signal (z-score)” value [12] was 0.982 and the “glycan array binding signal (z-score)” value [13] was 2.6.

With PILRb (Mus musculus), Q2YSF2 the “glycan array binding signal (z-score)” value [14] was -0.066, the “glycan array binding signal (z-score)” value [15] was 2.37 and the “glycan array binding signal (z-score)” value [13] was 0.151. The “glycan array binding signal (z-score)” value [16] was 11.4 and the “glycan array binding signal (z-score)” value [2] was -0.235.

With MpAFP RI GFP (Marinomonas primoryensis) the “glycan array binding signal (z-score)” value [17] was 1.06 and the “glycan array binding signal (z-score)” value [9] was -0.023.

In the case of “Regenerating Gene IV (Homo sapiens), Q9BYZ8”, the “glycan array binding signal (z-score)” value [10] is reported as 3.23.

With 6RG (Lolium perenne) the “glycan array binding signal (z-score)” value [18] was -0.204.

For PILRa (Mus musculus), Q2YSF3, the “glycan array binding signal (z-score)” value [19] was -0.134, the “glycan array binding signal (z-score)” value [18] was 1.82 and the “glycan array binding signal (z-score)” value [16] was 1.77. The “glycan array binding signal (z-score)” value [2] was -0.097.

Source: the supplement of paper PMC8728848
